Among the data in PubChem BioAssay (NCI) are growth values, retold here.

Holding throughout (assay): NCI-60 one-dose screen, 48 h (100 = growth as untreated, 0 = no growth, -100 = all killed)
Experiment [1] deals with SK-MEL-2 melanoma. The note with it: 10 µM unless noted.
Experiment [2] deals with EKVX NSCLC. The conditions noted are these: 10 µM unless noted.
Experiment [3] concerns SN12C renal. The note with it: 10 µM unless noted.
Experiment [4] deals with UO-31 renal. The note with it: 10 µM unless noted.
Experiment [5] has as its system TK-10 renal. The conditions noted are these: 10 µM unless noted.
In experiment [6] the test system is ACHN renal. The conditions noted are these: 10 µM unless noted.
Experiment [7] relates to CAKI-1 renal. The conditions noted are these: 10 µM.
Experiment [8] concerns A498 renal. The conditions noted are these: 10 µM unless noted.
The test system of experiment [9] is CCRF-CEM leukemia. The note with it: 10 µM unless noted.
Experiment [10] deals with MOLT-4 leukemia. The note with it: 10 µM unless noted.
The test system of experiment [11] is SR leukemia. The conditions noted are these: 10 µM unless noted.
Experiment [12] deals with OVCAR-8 ovarian. The note with it: 10 µM unless noted.
Experiment [13] has as its system OVCAR-5 ovarian. The note with it: 10 µM unless noted.
Experiment [14] deals with OVCAR-4 ovarian. The note with it: 10 µM unless noted.
The subject of experiment [15] is SK-OV-3 ovarian. The conditions noted are these: 10 µM unless noted.
Experiment [16] concerns IGROV1 ovarian. The note with it: 10 µM unless noted.
Experiment [17] relates to OVCAR-3 ovarian. The note with it: 10 µM unless noted.
The test system of experiment [18] is HS 578T breast. The conditions noted are these: 10 µM unless noted.
For experiment [19], the system named is NCI/ADR-RES ovarian. The conditions noted are these: 10 µM unless noted.
For experiment [20], the system named is RPMI-8226 leukemia. The conditions noted are these: 10 µM unless noted.

About 83,000 compounds went through this panel and 20% of them were active in at least one assay; those are over-represented in the sample as a whole.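 Step 1: grow cells in 96-well plates. Step 2: add test compound at a single concentration. Step 3: incubate 48 h. Step 4: record percent growth.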 Values without a mark were called inactive. Calls of active or inactive are those of the source. The calls were made as follows: active = growth percent below 10; inactive = the rest.

Regarding `CC1=C2C(=C[C@@](C)(COS(N)(=O)=O)[C@@H]2O)C(=O)[C@](C)(O)C12CC2`, the growth in [1] was 41.2%; in [2], 94.9%; in experiment [3], 81.2%; in [4], 54.6%; in experiment [5], 95.9%; in experiment [6], 47.4%. Further, the growth in experiment [7] was 85.8%; in [8], 55.7%; in experiment [9], 98.2%; in experiment [10], 97.3%; in experiment [11] it was 102%; in experiment [12], 74.3%. Also, the growth in experiment [13] was 41.4%; in [14] it was 80.8%; in [15], 53.9%; in experiment [16], 60.7%; in experiment [17] it was 62.6%; in experiment [18], 104%. Further, the growth in experiment [19] was 63.5%.

As for `O=C1c2c(c3c4cccnc4[nH]c3c3ccc4ccccc4c23)C(=O)N1CCN1CCCCC1`, the growth in experiment [1] is 114%; in experiment [2], 78%; in [3], 45.2%; in [4] it was 36.9%; in experiment [5], 104%; in [6], 20%. Further, the growth was 22.8% in [7]; 80.1% in experiment [8]; 17.9% in experiment [9]; 6.84% (active) in experiment [10]; 15.4% in experiment [11]; 49.5% in experiment [12]. In addition, the growth in experiment [13] was 88.6%; in experiment [14], 95.2%; in [15], 62.9%; in [18] it was 105%; in [19] it was 41.2%.

For the molecule `Nc1nc(N)c2c(n1)NC(c1ccccc1)CC(c1ccc(Nc3nc(NCCO)nc(Nc4ccc(Cl)cc4)n3)cc1)=N2` (configuration not stated), the growth in experiment [1] is 71.9%; in experiment [2] it was 92.6%; in experiment [3], 49.4%; in experiment [4], 43.9%; in experiment [5], 63.7%; in [6] it was 70.2%. Besides, the growth was 61% in experiment [7]; 71.3% in [8]; -11.2% (active) in [9]; 1.48% (active) in experiment [10]; -56.2% (active) in [20]; -20% (active) in experiment [12]. Also, the growth in experiment [13] was 111%; in experiment [14], 57.2%; in [15], 116%; in experiment [16], 64.3%; in [18] it was 79.9%; in experiment [19], 48.4%.

For the molecule `CC1(C)CC[C@]2(C(=O)N3CCCN(CC#N)CC3)CC[C@]3(C)C(=CC[C@@H]4[C@@]5(C)CC[C@H](O)C(C)(C)[C@@H]5CC[C@]43C)[C@H]2C1`, the growth in [1] was 76.8%; in [2] it was 91.2%; in [3], 59.6%; in [4], 63.7%; in experiment [5], 81.7%; in [6] it was 59%. Also, the growth was 43.7% in experiment [7]; 39.8% in experiment [8]; 18.2% in [9]; 19.1% in experiment [10]; 19.9% in [20]; 55.7% in [12]. Moreover, the growth is 84.1% in experiment [13]; 86.7% in experiment [14]; 83.7% in [15]; 66.1% in experiment [16]; 78.8% in experiment [18]; 57.2% in experiment [19].

Take `O=S(=O)(Nc1ccc(-n2cnc3cc(-c4ccc(O)cc4)ccc32)cc1)C1CC1`: the growth was 95% in experiment [1]; 101% in [2]; 88.3% in [3]; 55.6% in experiment [4]; 111% in experiment [5]; 78.1% in experiment [6]. Besides, the growth is 66.3% in experiment [7]; 66% in [8]; 79.4% in experiment [9]; 72% in experiment [10]; 79.8% in experiment [20]; 88.7% in [12]. In addition, the growth was 107% in [13]; 78.2% in experiment [14]; 117% in experiment [15]; 86% in experiment [16]; 95% in experiment [18]; 94.2% in [19].

As for `COc1ccc(C(=O)c2c(N)c(C#N)cn2-c2cccc(OC)c2)cc1`, the growth is 28.8% in [1]; 38.7% in [2]; 32.4% in experiment [3]; 33.8% in [4]; 69.2% in experiment [5]; 38.5% in experiment [6]. For the same molecule, the growth is 30.5% in experiment [7]; -1.17% (active) in experiment [8]; 18.1% in experiment [9]; 29.3% in experiment [10]; 27% in [11]; 34.2% in [12]. For the same molecule, the growth was 56.9% in experiment [13]; 63.1% in experiment [14]; 32% in experiment [16]; 30.3% in [17]; 11% in [18]; 9.32% (active) in experiment [19].

Turning to `C#C[C@]1(O)CC[C@H]2[C@@H]3CC=C4c5sc(-c6cccc(F)c6)nc5CC[C@]4(C)[C@H]3CC[C@@]21C`, the growth was 91.9% in [1]; 83.5% in [2]; 89.6% in experiment [3]; 82% in experiment [4]; 121% in experiment [5]; 85.4% in [6]. In addition, the growth in [7] is 92.4%; in experiment [8], 101%; in experiment [9] it was 75.1%; in [10], 53.1%; in experiment [11], 76.4%; in [12], 96.8%. Also, the growth was 83.2% in experiment [13]; 110% in [14]; 92.7% in experiment [15]; 97.2% in experiment [16]; 102% in [17]; 89.1% in [19].

With `Cc1ccc(-c2nnc3sc(C4=Cc5ccccc5OC=C4)nn23)cc1`, the growth was 104% in experiment [1]; 99.4% in experiment [2]; 97.3% in experiment [3]; 87.3% in experiment [4]; 89.1% in experiment [5]; 105% in experiment [6]. The growth in experiment [7] was 79.6%; in [8], 61.6%; in [9], 105%; in experiment [10], 82.8%; in experiment [20], 101%; in experiment [12], 89.8%. The growth in experiment [13] is 98%; in experiment [14], 99.2%; in [15], 118%; in [16] it was 109%; in [18] it was 112%; in experiment [19], 98.2%.

Regarding `C#C[C@]1(O)CC[C@H]2[C@@H]3CC=C4c5sc(C6CCOCC6)nc5CC[C@]4(C)[C@H]3CC[C@@]21C`, the growth in experiment [1] is 94.6%; in experiment [2], 84.2%; in experiment [3], 82.9%; in [4] it was 83.9%; in experiment [5], 113%; in experiment [6] it was 88.2%. Further, the growth was 84.5% in experiment [7]; 96.9% in experiment [8]; 52.3% in [9]; 38.3% in [10]; 58.6% in [11]; 83.8% in experiment [12]. For the same molecule, the growth in [13] was 88.6%; in experiment [14] it was 89.7%; in experiment [15], 104%; in experiment [16] it was 90.8%; in [17], 94.2%; in [19], 80.6%.
